Test results: PubChem BioAssay (NCATS)
Results filed as inconclusive are left out. A call without a number means that no potency is given here. Activity calls are given as the source filed them. Calls follow the shape of the dose curve; as a rule, active = well fitted inhibition curve with a large enough effect; inconclusive = small, poorly fitted or top-dose-only effect; inactive = flat fitted curve, though single readings scatter.

Columns and labels:
Experiment in all cases: qHTS profiling for inhibitors of Plasmodium falciparum proliferation (AID 504749); also: nearly all actives have a fitted effect of over 60% in size
Settings in all cases: P. falciparum in erythrocytes, SYBR Green DNA, 72 h; series mostly up to 28.7 µM
[1] = system: CP217
Outline: (§1)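 P. falciparum-infected erythrocytes (0.3% parasitemia, 2.5% hematocrit final) were exposed to compounds for 72 h at 37 C in 5% CO2, then lysed with SYBR Green buffer overnight at room temperature; parasite DNA fluorescence was normalized to artemisinin and DMSO controls.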

[2] = system: CP237
Outline: as §1

[3] = system: CP238
Outline: as §1

[4] = system: CP247
Outline: as §1

[5] = system: CP250
Outline: as §1

[6] = system: CP252
Outline: as §1

[7] = system: CP256
Outline: as §1

[8] = system: CP260
Outline: as §1

[9] = system: CP262
Outline: as §1

[10] = system: CP215
Outline: as §1
Potency is read from the fitted curve at half-maximal effect.

Row | Compound | Potency [1] | Potency [2] | Potency [3] | Potency [4] | Potency [5] | Potency [6] | Potency [7] | Potency [8] | Potency [9] | Potency [10]
1 | C=CCN=C=S | inactive | inactive | inactive | inactive | inactive | inactive | inactive | inactive | inactive | –
2 | CCNC(C)Cc1cccc(C(F)(F)F)c1 (configuration not stated) | inactive | – | inactive | inactive | inactive | inactive | inactive | inactive | inactive | inactive
3 | C[C@@H](Cc1ccccc1)NCCC(c1ccccc1)c1ccccc1 | – | inactive | inactive | – | – | inactive | – | – | – | inactive
4 | CCOc1ccc2c3c1O[C@H]1[C@@H](O)C=C[C@H]4[C@@H](C2)N(C)CC[C@@]341 | inactive | inactive | inactive | inactive | inactive | inactive | inactive | inactive | – | –
5 | F/C(COc1ccc2c(c1)[nH]c1ccccc12)=C1/CN2CCC1CC2 | – | 6.31 µM (active) | 11.2 µM (active) | – | – | – | – | 5.62 µM (active) | inactive | inactive
6 | O=c1[nH]c(=O)n(Cl)c(=O)n1Cl | inactive | inactive | inactive | inactive | inactive | inactive | inactive | inactive | inactive | –
7 | O=C1CN=C(c2ccccc2)c2cc(Cl)ccc2N1CC1CC1 | inactive | inactive | inactive | – | inactive | inactive | inactive | – | inactive | inactive
8 | CCN(CC)C(=O)/C(Cl)=C(\C)OP(=O)(OC)OC | inactive | inactive | inactive | inactive | inactive | inactive | inactive | inactive | inactive | –
9 | C=CCN1CC[C@]23c4c5ccc(O)c4O[C@H]2[C@@H](O)C=C[C@H]3[C@H]1C5 | inactive | inactive | inactive | – | inactive | inactive | inactive | inactive | inactive | inactive
10 | c1cc2c(c(NC3=NCCN3)c1)CCCC2 | inactive | inactive | inactive | inactive | inactive | inactive | inactive | inactive | inactive | –
11 | CC1CCC(C(C)C)C(OC(=O)c2ccccc2N)C1 (configuration not stated) | inactive | – | inactive | inactive | inactive | inactive | inactive | inactive | inactive | inactive
12 | O=C(NC(=O)c1c(F)cccc1F)Nc1ccc(Cl)c(Oc2ncc(C(F)(F)F)cc2Cl)c1 | inactive | inactive | inactive | inactive | inactive | inactive | inactive | inactive | inactive | –
13 | CCCC(=O)OC(C(Cl)(Cl)Cl)P(=O)(OC)OC (configuration not stated) | inactive | inactive | inactive | inactive | inactive | inactive | – | inactive | inactive | –
14 | C[C@]12CCC(=O)C[C@@H]1CC[C@@H]1[C@@H]2CC[C@]2(C)[C@@H](O)CC[C@@H]12 | inactive | inactive | inactive | inactive | – | inactive | inactive | – | inactive | inactive
15 | C[C@H]1CCC[C@H](O)CCCCCc2cc(O)cc(O)c2C(=O)O1 | – | – | inactive | inactive | – | inactive | inactive | – | inactive | –
16 | COc1ccc2c(c1OC)C(=O)OC2C1c2cc3c(cc2CCN1C)OCO3 (configuration not stated) | inactive | inactive | – | inactive | inactive | inactive | inactive | inactive | – | –

Row | Compound | Potency [1] | Potency [2] | Potency [3] | Potency [4] | Potency [5] | Potency [6] | Potency [7] | Potency [8] | Potency [9] | Potency [10]
17 | CCC1(c2ccccc2)C(=O)NC(=O)N(C)C1=O (configuration not stated) | inactive | inactive | inactive | inactive | inactive | inactive | inactive | – | inactive | –
18 | OC(c1ccccc1)(c1ccccc1)C1CN2CCC1CC2 (configuration not stated) | inactive | – | inactive | – | inactive | inactive | inactive | – | inactive | –
19 | COC1=CC=C2[C@H]3Cc4ccc(OC)c5c4[C@@]2(CCN3C)[C@H]1O5 | inactive | – | inactive | inactive | inactive | inactive | inactive | inactive | inactive | inactive
20 | [Cl-].[Cl-].[Hg+2] | 8.91 µM (active) | – | 10 µM (active) | – | inactive | – | – | – | inactive | inactive
21 | N#CC(C#N)=Cc1cc(O)c(O)c(O)c1 | – | 8.91 µM (active) | – | 8.91 µM (active) | 11.2 µM (active) | – | – | 6.31 µM (active) | 15.1 µM (active) | –
22 | CCOP(=O)(OCC)O/C(=C/Cl)c1ccc(Cl)cc1Cl | – | inactive | inactive | – | inactive | inactive | inactive | – | inactive | –
23 | COc1ccc2c3c1O[C@H]1C(=O)CC[C@H]4[C@@H](C2)N(C)CC[C@]314 | inactive | inactive | inactive | inactive | inactive | inactive | inactive | inactive | inactive | –
24 | Cc1sc2ccccc2c1CC1=NCCN1 | inactive | – | inactive | inactive | inactive | inactive | inactive | inactive | inactive | inactive
25 | CC12NC(Cc3ccccc31)c1ccccc12 (configuration not stated) | – | – | – | – | inactive | – | – | – | inactive | inactive
26 | C[N+]1(C)CCCCC1COC(=O)C(O)(c1ccccc1)c1ccccc1 (configuration not stated) | inactive | inactive | inactive | inactive | inactive | inactive | – | – | inactive | inactive
27 | CCC1(c2ccccc2)C(=O)NC(=O)N(C(=O)c2ccccc2)C1=O (configuration not stated) | inactive | inactive | inactive | – | inactive | inactive | inactive | inactive | inactive | inactive
28 | CN1CCCC(=C(c2cccs2)c2cccs2)C1 | – | 4.47 µM (active) | – | – | inactive | – | inactive | – | – | –
29 | Oc1cccc[c]1[Hg][Cl] | 8.91 µM (active) | 10 µM (active) | 11.2 µM (active) | 8.91 µM (active) | – | 12.6 µM (active) | 11.2 µM (active) | 5.62 µM (active) | – | 10.7 µM (active)
30 | CN1[C@@H]2CC[C@H]1CC(OC1c3ccccc3CCc3ccccc31)C2 (some centres not stated) | 3.16 µM (active) | – | – | – | – | 3.16 µM (active) | inactive | – | inactive | inactive
31 | C[C@H]1CC[C@@H]2[C@@H](C)[C@H]3[C@H](C[C@H]4[C@@H]5CC=C6CC(O[C@@H]7O[C@H](CO)[C@H](O)[C@H](O[C@@H]8O[C@H](CO)[C@@H](O)[C@H](O)[C@H]8O)[C@H]7O[C@H]7O[C@@H](C)[C@H](O)[C@@H](O)[C@H]7O)CC[C@]6(C)[C@H]5CC[C@]34C)N2C1 (some centres not stated) | inactive | inactive | inactive | inactive | inactive | inactive | – | inactive | inactive | inactive
